Results reported in PubChem BioAssay (NCATS).
Records with an inconclusive call do not appear. Where a call stands in place of a potency, no number is given. A number with no mark means an inactive call. Active and inactive are the calls of the source. Calls follow the shape of the dose curve; as a rule, active = well fitted curve in the direction sought with a large enough effect; inconclusive = small, poorly fitted or top-dose-only effect, or another doubt; inactive = no such curve, though single readings can be large; an effect the other way counts as inactive or inconclusive.

Legend:
[1] = molecular target: Cellular tumor antigen p53 (Homo sapiens) (UniProt P04637); experiment: Primary qHTS for small molecule compounds that upregulate eGFP-tagged delta133p53alpha (in N-terminal) cells. (AID 2060322); details: NCI-H358 eGFP-delta133p53alpha fluorescence, 24 h; activation: active compounds read high; also: nearly all actives have a fitted effect of over 75% in size; also: potency is read from the fitted curve at half-maximal effect; as to activation: series mostly up to about 56 µM
Procedure, shortened: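 NCI-H358 cells pre-induced 24 h with 10 ng/ml doxycycline to express N-terminal eGFP-delta133p53alpha, then dosed 24 h at 37C without doxycycline; fixed, Hoechst-stained, GFP intensity by laser scanning cytometry, normalized to DMSO (0%) and 57.5 uM 5-azacytidine (100%).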

[2] = molecular target: Aldehyde dehydrogenase, mitochondrial (Homo sapiens) (UniProt P05091); experiment: qHTS for Inhibitors of the Aldehyde Dehydrogenase Family (ALDH2) Primary screen (AID 2061308); also: nearly all actives have a fitted effect of over 55% in size
[3] = molecular target: Retinaldehyde dehydrogenase 3 (Homo sapiens) (UniProt P47895); experiment: qHTS for Inhibitors of the Aldehyde Dehydrogenase Family (ALDH1A3) Primary screen (AID 2061315); also: potency is read from the fitted curve at half-maximal effect

Cellular tumor antigen p53 (Homo sapiens), sequence (P04637 whole entry, looked up): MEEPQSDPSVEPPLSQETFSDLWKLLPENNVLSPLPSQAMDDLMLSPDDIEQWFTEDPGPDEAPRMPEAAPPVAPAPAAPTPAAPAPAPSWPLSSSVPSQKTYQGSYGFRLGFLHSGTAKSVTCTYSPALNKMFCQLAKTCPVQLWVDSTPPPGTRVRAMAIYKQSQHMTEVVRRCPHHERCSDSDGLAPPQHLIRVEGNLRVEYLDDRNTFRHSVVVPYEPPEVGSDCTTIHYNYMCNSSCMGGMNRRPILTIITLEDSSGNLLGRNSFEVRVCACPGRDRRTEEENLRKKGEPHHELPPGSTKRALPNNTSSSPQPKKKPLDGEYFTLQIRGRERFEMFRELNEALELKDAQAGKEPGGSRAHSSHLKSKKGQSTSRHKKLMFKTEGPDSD

Compound | Potency [1] | Potency [2] | Potency [3] | activation [1] [%] | activity change, negative = inhibition [2] | activity change, negative = inhibition [3]
C=C1C(=O)O[C@@H]2[C@H]1[C@H](O)C[C@]1(C)[C@@H](O)CC=C(C)[C@@H]21 | 15.1 µM (active) | inactive | inactive |  |  | 
COc1c2c(c(CO)c3c1C(=O)OC3)OC1(C)CCC3(O)C(C)(C)OC(=O)CCC3(C)C1C2 (configuration not stated) |  | inactive | inactive | -16 |  | 
CCCCS(=O)(=O)Nc1ncnc(OCCOc2ncc(Br)cn2)c1-c1ccc(Br)cc1 |  | inactive | inactive | -20.3 |  | 
COc1cc(O)cc(/C=C/c2cccc(O)c2)c1 |  | inactive | inactive | -8.93 |  | 
C[C@]12CC[C@@H]3c4ccc(O[C@@H]5O[C@H](C(=O)O)[C@@H](O)[C@H](O)[C@H]5O)cc4CC[C@H]3[C@@H]1CCC2=O |  | inactive | inactive | -7 |  | 
CC1OC(O[C@H]2CC[C@@]3(C)C(CC[C@]4(C)C3CC=C3C5CC(C)(C)CC[C@]5(C(=O)OC5OC(CO)C(OC6OCC(OC7OCC(O)C(O)C7O)C(O)C6O)C(O)C5O)CC[C@]34C)C2(C)C)C(O)C(O)C1OC1OC(CO)C(O)C(OC2OC(CO)C(O)C(O)C2O)C1O (some centres not stated) |  |  |  | 9.16 | 8.06% [at 11.2 µM] | 8.31% [at 11.2 µM]
C=CCc1ccc(OC(C)Cc2ccc(OC)c(OC)c2)c(OC)c1 (configuration not stated) |  | inactive | inactive | -15.2 |  | 
CC1=CCC(C(C)(C)O[C@@H]2O[C@H](CO[C@@H]3O[C@@H](C)[C@H](O)[C@@H](O)[C@H]3O)[C@@H](O)[C@H](O)[C@H]2O)CC1 (some centres not stated) |  | inactive | inactive | -6.11 |  | 
CC(C)C(C(=O)N(C)C(C)C(N)=O)N(C)C(=O)C1CCCN1C(=O)/C=C/C=C/C(O)C(C)O (configuration not stated) |  | inactive | inactive | -23.7 |  | 
CCC[C@@H]1C[C@@H](C(=O)N[C@@H]([C@H]2O[C@H](SC)[C@H](O)[C@@H](O)[C@@H]2O)[C@@H](C)O)N(C)C1 |  | inactive | inactive | 7 |  | 
O=C(NCCN1CCCC1)c1cc(-c2ccc(CN3CCOCC3)cc2)nc2ccc(F)cc12 |  | inactive | inactive | 3.67 |  | 
C/C=C/C=C/C=C/C(=O)OC1C=C(C=O)C(O)(C(=O)O)C2(C)CCCC(C)(C)C12 (configuration not stated) |  | inactive | inactive | -9.92 |  | 
CC1OC2OC(=O)C3(C)CC4=C(CO)C5=C(CC(=O)C4(C)C(C1=O)C23)C(C)(C)OC(=O)C5 (configuration not stated) |  | inactive | inactive | -7.63 |  | 
COc1cc(C)c(C(=O)O[C@H]2[C@@H](O)[C@H](n3ccc(=O)[nH]c3=O)O[C@@H]2CO)c(OC)c1 |  | inactive | inactive | -3.05 |  | 
C/C=C(/C)C(=O)OC1C(OC(C)=O)C23C(O)OC4(CCC5C6(C)CCC(OC7OC(C(=O)O)C(O)C(OC8OC(CO)C(O)C(O)C8OC8OC(C)C(O)C(O)C8OC8OCC(O)C(O)C8O)C7OC7OC(CO)C(O)C(O)C7O)C(C)(C)C6CCC5(C)C4(C)CC2OC(C)=O)C3CC1(C)C (configuration not stated) |  |  |  | -7.63 | 23.8% [at 11.2 µM] | 2.15% [at 11.2 µM]
C[C@@H](c1ccccc1)N(C(N)=NC#N)c1cccc2ncccc12 |  | inactive | inactive | 2.33 |  | 
CC1(C)CC[C@]2(C(=O)O)CC[C@]3(C)C(=CCC4[C@@]5(C)CC[C@H](O[C@H]6O[C@H](C(=O)O)[C@@H](O)[C@H](O[C@@H]7O[C@H](CO)[C@H](O)[C@H](O)[C@H]7O)[C@H]6O)C(C)(C)C5CC[C@]43C)[C@@H]2C1 (some centres not stated) |  | inactive | inactive | -5.36 |  | 
C=C(C)C(=O)OC1CC(CO)CCC/C(CO)=C/C2OC(=O)C(=C)C21 (configuration not stated) | 14.8 µM (active) | inactive | inactive |  |  | 
C=C1C(=O)O[C@@H]2C[C@@]3(C)CCC[C@H](C)C3=C[C@H]12 | 19 µM (active) | inactive | inactive |  |  | 
CC(=O)NCCCCn1c2c(c3ccccc31)C(=O)NCC2 |  | inactive | inactive | -13.4 |  | 
COC(=O)C[C@H]1C(C)(C)[C@H](OC(=O)c2ccccc2)C2CC3=C4CC(=O)O[C@@H](c5ccoc5)[C@]4(C)CCC3[C@@]1(C)C2=O (some centres not stated) |  | inactive | inactive | -5.34 |  | 
C=C1CCC(OC(C)=O)C2(C)CC3OC(=O)C(C)=C3CC12 (configuration not stated) |  | inactive | inactive | -0.763 |  | 
CC(C)(O)C1CC=C(C(=O)OC[C@H]2O[C@@H](Oc3cc(C(=O)O)cc(O)c3O)[C@H](O)[C@@H](O)[C@@H]2O)CC1 (some centres not stated) |  | inactive | inactive | -22.1 |  | 
CC(=O)O[C@@H]1C2=C(O)C(=O)[C@](C)(OC(C)=O)C(=O)C2=CO[C@@]12O[C@@H](C)CC[C@H]2OC(C)=O |  | inactive | inactive | -18.3 |  | 
CC(=O)O[C@@H]1C[C@@]23C[C@@]24CC[C@H](OC2OC[C@@H](O)[C@H](O)[C@H]2O)C(C)(C)[C@@H]4CC[C@H]3[C@]2(C)CC3OC4(C[C@@H](C)C3[C@@]12C)OCC1(C)OC14 (some centres not stated) |  | inactive | inactive | 13.4 |  | 

Compound | Potency [1] | Potency [2] | Potency [3] | activation [1] [%] | activity change, negative = inhibition [2] | activity change, negative = inhibition [3]
CC(C)=CCC[C@](C)(O[C@@H]1O[C@H](CO[C@@H]2OC[C@@H](O)[C@H](O)[C@H]2O)[C@@H](O)[C@H](O)[C@H]1O)[C@H]1CC[C@]2(C)[C@@H]1[C@H](O)C[C@@H]1[C@@]3(C)CC[C@H](O[C@@H]4O[C@H](CO)[C@@H](O)[C@H](O)[C@H]4O[C@@H]4O[C@H](CO)[C@@H](O)[C@H](O)[C@H]4O)C(C)(C)[C@@H]3CC[C@]12C |  | inactive | inactive | -8.33 |  | 
CC1=C2CC(=O)C(C)CC/C=C(\C)CC2(O)OC1=O (configuration not stated) |  | inactive | inactive | -1.53 |  | 
C[C@H]1CC[C@@H]2N(C1)C[C@@H]1[C@H]([C@@H](O)[C@H](O)[C@]3(O)[C@H]1C[C@@]14OC5(O)[C@@H](C[C@@H](O)[C@@H]31)[C@]4(C)CC[C@@H]5O)[C@]2(C)O |  | inactive | inactive | 0 |  | 
CC(=O)OC1C(O)C(C)=C(CCC(C)CC(=O)O)C2(C)CCCC(C)(C)C12 (configuration not stated) |  | inactive | inactive | 3.82 |  | 
O=C(O)c1ccc(O)c2ncc(N3CCCN(CCc4cccc5ccccc45)CC3)cc12 |  | inactive | inactive | 21.2 |  | 
Cn1ncnc1[C@@H]1c2n[nH]c(=O)c3cc(F)cc(c23)N[C@H]1c1ccc(F)cc1 |  | inactive | inactive | -7.14 |  | 
COC(=O)C1C(O)CCC2CN3CCc4c([nH]c5ccccc45)C3CC21 (configuration not stated) |  | inactive | inactive | 23.2 |  | 
CC1OC(OC2C(C)OC(OC3C(OC(=O)C45CCC(C)(C)CC4C4=CCC6C7(C)CCC(OC8OC(C(=O)O)C(O)C(O)C8OC8OC(CO)C(O)C(OC9OC(C)C(O)C(O)C9O)C8O)C(C)(CO)C7CCC6(C)C4(C)CC5)OC(CO)C(O)C3O)C(O)C2O)C(O)C(O)C1O (configuration not stated) |  |  |  | 13.4 | -1.8% [at 11.2 µM] | -5.04% [at 11.2 µM]
CCNC(=O)NCCCOc1cccc(CN2CCCCC2)c1 |  | inactive | inactive | 15 |  | 
c1ccc(N2CCN(CCc3nn[nH]n3)CC2)cc1 |  | inactive | inactive | -1.43 |  | 
OCC1OC(Oc2cc(O)cc(/C=C/c3ccc(O)cc3)c2)C(O)C(O)C1O (configuration not stated) |  | inactive | 3.55 µM (active) | -15.3 |  | 
OC[C@H]1O[C@@H](Oc2cc(O)c3c(c2)O[C@@H](c2ccc(O)cc2)[C@H](O)C3)[C@H](O)[C@@H](O)[C@@H]1O |  | inactive | inactive | 4.46 |  | 
C[C@H]1[C@@H](O)[C@H](O)C2[C@]3(C)C([C@@H](O)[C@H]4OC(=O)[C@@H]1[C@@]24C)[C@](C)(O)C=C[C@H]3O[C@@H]1O[C@H](CO)[C@@H](O)[C@H](O)[C@H]1O (some centres not stated) |  | inactive | inactive | 0.893 |  | 
C[C@@H](c1nc(-c2ccc(C#N)cc2)cs1)[C@](O)(Cn1cncn1)c1cc(F)ccc1F |  | inactive | inactive | -2.33 |  | 
CC(C)[C@H]1CC[C@@]2(O)COC(=O)[C@H]2[C@@H]1/C=C(\CO)C(=O)O |  | inactive | inactive | -2.29 |  | 
C=C1C(=O)O[C@@H]2CC(C)=C([C@@H](C)CCCO)[C@@H](OC(=O)C(C)C)[C@H]12 |  | inactive | inactive | 14.3 |  | 
O=C1CCC(c2ccccc2)(C2CCN(Cc3ccc(I)cc3)CC2)C(=O)N1 (configuration not stated) |  | inactive | inactive | 4.33 |  | 
C=C(C(=O)O)C1CC2=C(C)C(=O)CC2C(C)CC1O (configuration not stated) | 12 µM (active) | inactive | inactive |  |  | 
CC(O)C(C)n1ncn(-c2ccc(N3CCN(c4ccc(OCC5COC(Cn6cncn6)(c6ccc(Cl)cc6Cl)O5)cc4)CC3)cc2)c1=O (configuration not stated) |  | inactive | inactive | -5.67 |  | 
COc1ccccc1-c1ccc(-c2cn(C(=O)N3CCCCC3Cc3ccccc3)nn2)cc1 (configuration not stated) |  | inactive | inactive | -5 |  | 
CC1(C(=O)O)CCCC2(C)C3CCC4CC3(CCC12)CC4C(=O)O (configuration not stated) |  | inactive | inactive | -3.05 |  | 
CN[C@H](C(=O)N[C@H](C(=O)N(C)[C@H](/C=C(\C)C(=O)O)C(C)C)C(C)(C)C)C(C)(C)c1ccccc1 |  | inactive | inactive | 15.8 |  | 
CC12CC34C=CC(=O)C(C)(CCC(=O)O)C3C(CC1C4)O2 (configuration not stated) |  | inactive | inactive | 23.7 |  | 
O=C(Nc1ccc(C(O)(C(F)(F)F)C(F)(F)F)cc1)c1ccc(C(F)(F)F)cc1 |  | inactive | inactive | 0 |  | 
